13 compounds from PubChem BioAssay (NCI) can be followed below.

What all share (assay): NCI-60 one-dose screen, 48 h (100 = growth as untreated, 0 = no growth, -100 = all killed)
Holding throughout (conditions): 10 µM unless noted

For assay [1], the system named is SR leukemia.
Assay [2] deals with RPMI-8226 leukemia.
Assay [3] deals with OVCAR-8 ovarian.
The test system of assay [4] is OVCAR-5 ovarian.
The subject of assay [5] is OVCAR-4 ovarian.
Assay [6] concerns SK-OV-3 ovarian.
Assay [7] deals with IGROV1 ovarian.
The test system of assay [8] is OVCAR-3 ovarian.
Assay [9] deals with NCI/ADR-RES ovarian.

Compounds without any hit were thinned out: in the full panel of roughly 83,000, 20% have a hit.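 How to read the values: 0–100, growth inhibition (40 = 60% inhibited); 0, no net growth; -100 to 0, cell death (-40 = 40% of starting cells died; -100 = all dead).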 Unmarked numbers belong to inactive results. Activity calls are given as the source filed them. How the source made its calls: active means growth percent below 10; inactive means the rest.

In the case of `COc1cc(F)c(F)c(Nc2ccc(I)cc2F)c1NS(=O)(=O)C1(C[C@H](O)CO)CC1`, the growth in [1] was 57.7%; in assay [2], 37.8%; in [3], 45.7%; in [4], 13.5%; in assay [5], 46%; in assay [6], 51.3%. In addition, the growth in [7] was 9.36% (active); in [8], 83.1%; in [9], 45.5%.
As for `C=CC(=O)Nc1cccc(Nc2nc(Nc3ccc(N4CCN(C(C)=O)CC4)cc3OC)ncc2C(F)(F)F)c1`, the growth in assay [1] was 1.68% (active); in assay [2], 16.8%; in assay [3], 18.9%; in [4] it was 13.4%; in assay [5] it was 10.5%; in [6] it was -18% (active). For the same compound, the growth in [7] was -29.9% (active); in [8], 19.5%; in assay [9], 21.3%.
With `CC#CC(=O)N1CCC[C@H]1c1nc(-c2ccc(C(=O)Nc3ccccn3)cc2)c2c(N)nccn12`, the growth is 68.3% in assay [1]; 79.7% in assay [2]; 77.8% in [3]; 78.5% in assay [4]; 99.5% in assay [5]; -0.746% (active) in assay [6]. Also, the growth in [7] is 64.8%; in assay [8], 86.5%; in assay [9], 94.3%.
On to `O=C(Nc1ccc(Nc2ncnc3sc4c(c23)CCOC4)cc1)Nc1ccc(Cl)c(C(F)(F)F)c1`, for which the growth in assay [1] was 83%; in assay [2], 80.8%; in assay [3], 109%; in assay [4] it was 89.2%; in assay [5], 131%; in [6] it was 95.3%. Further, the growth in assay [7] is 79.5%; in [8], 87.2%; in assay [9] it was 94.7%.
For `Cn1cnc2c(F)c(Nc3ccc(Br)cc3F)c(C(=O)NOCCO)cc21`, the growth is 64.6% in [1]; 63.5% in assay [2]; 65.8% in assay [3]; 9.55% (active) in assay [4]; 55.9% in [5]; 50.2% in assay [6]. Besides, the growth in [7] was 27.6%; in [8] it was 106%; in assay [9] it was 69.1%.
Take `N#Cc1c(NC(=O)c2cccs2)[n+]([O-])c2ccc(F)cc2[n+]1[O-]`: the growth is 77% in assay [1]; 93.2% in assay [2]; 95.6% in assay [3]; 108% in [4]; 85.7% in assay [5]; 82.6% in [6]. Moreover, the growth in assay [7] is 68.9%; in assay [8], 98.3%; in [9], 111%.
For the compound `C[C@H](NC(=O)c1c(N)nn2cccnc12)c1cc2cccc(C#Cc3cnn(C)c3)c2c(=O)n1-c1ccccc1`, the growth in assay [1] was 3.42% (active); in assay [2], 4.95% (active); in [3], 28.1%; in [4], 45.1%; in assay [5], 31.1%; in [6], -1.83% (active). Moreover, the growth in [7] was -22.7% (active); in assay [8], 19.9%; in assay [9], 31.1%.
`Cn1c(Nc2ccc(C(F)(F)F)cc2)nc2cc(Oc3ccnc(-c4ncc(C(F)(F)F)[nH]4)c3)ccc21`: the growth in [1] is 32.1%; in [2], 86.7%; in assay [3], 58.1%; in assay [4] it was 63.2%; in [5] it was 64.7%; in assay [6], 6.69% (active). Also, the growth was 33.1% in [7], 58.8% in assay [8] and 66.3% in assay [9].
Consider `CC(C)(C)c1nc(-c2cccc(NS(=O)(=O)c3c(F)cccc3F)c2F)c(-c2ccnc(N)n2)s1`, for which the growth in assay [1] is 50.4%; in assay [2], 75.5%; in assay [3], 94.7%; in assay [4], 41.1%; in assay [5] it was 114%; in assay [6], 71.9%. Besides, the growth was 64.5% in [7], 103% in assay [8] and 95.5% in assay [9].
Consider `Cc1nc2ccc(-n3ncc(C(=O)c4cc5ccccc5[nH]4)c3N)cc2[nH]1`, for which the growth in [1] was 14.6%; in [2], 45.2%; in assay [3], 41.9%; in assay [4], 65.9%; in assay [5] it was 71.1%; in assay [6], 49.6%. Further, the growth is 37.2% in assay [7], 63.2% in [8] and 66% in assay [9].
In the case of `CCN1CCN(Cc2ccc(Cc3ncc(F)c(-c4cc(F)c5nc(C)n(C(C)C)c5c4)n3)nc2)CC1`, the growth in assay [1] is -12.4% (active); in assay [2] it was 44.8%; in [3], 68.3%; in [4] it was 46.5%; in assay [5] it was 69.5%; in assay [6], 22.4%. Besides, the growth was 37.3% in assay [7], 63.2% in assay [8] and 72.3% in assay [9].
As to `C[C@@H]1COCCN1c1cc(C2([S@](C)(=N)=O)CC2)nc(-c2ccnc3[nH]ccc23)n1`, the growth in assay [1] was 7.14% (active); in assay [2], 32.4%; in [3] it was 30.7%; in assay [4], 34.5%; in assay [5], 30.3%; in assay [6] it was 4.16% (active). Moreover, the values for the growth in assay [7], in [8] and in assay [9] were 17.7%, 31.7% and 80.4%, respectively.
Turning to `CC(=O)c1cnc2ccc(-c3cc(Cl)c(O)c(Cl)c3)nc2c1NC1CCC(CN(C)C)CC1` (configuration not stated), the growth was -16% [2.5 µM] (active) in [1]; -24.3% [2.5 µM] (active) in assay [2]; -22.9% [2.5 µM] (active) in assay [3]; 2.38% [2.5 µM] (active) in [4]; -9.08% [2.5 µM] (active) in assay [5]; -32.6% [2.5 µM] (active) in assay [6]. The growth in [7] is -17.3% [2.5 µM] (active); in assay [8], 2.02% [2.5 µM] (active); in assay [9], -13.7% [2.5 µM] (active).
